# Test results reported in PubChem BioAssay (NCI).
# Compounds without any hit were thinned out: in the full panel of roughly 83,000, 20% have a hit.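 Method: cells in 96-well plates; compound added at one concentration; 48 h incubation; percent growth measured; values under 10 scored active.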 The source made the active and inactive calls.
# System: SK-MEL-5 melanoma
# Test: NCI-60 one-dose screen, 48 h (100 = growth as untreated, 0 = no growth, -100 = all killed)
# Details: 10 µM unless noted
row,SMILES,growth
1,COc1cc(-c2nn(-c3cccc(NC(=O)Nc4cc(C(F)(F)F)cc(C(F)(F)F)c4)c3)cc2-c2ccncc2)ccc1Cl,-96.1% (active)
2,COc1ccc(C(=O)c2cc(OC)c3c(c2)OCO3)cc1O,-52% (active)
3,CCOC(=O)NNC(=S)Nc1ccccc1,100% (inactive)
4,N#Cc1c(-c2ccccc2)nc(SCC(=O)N2CCN(c3ccccc3)CC2)[nH]c1=O,103% (inactive)
5,C=C1c2nc3ccccc3n2C=C(c2ccc(Cl)cc2)N1Cc1ccccc1,79.1% (inactive)
6,Cc1cc(C(C)(C)C)ccc1S,111% (inactive)
7,CCOC(=O)C1=C(C)NC(C)=C(C(=O)OCC)C1(C)C,97.7% (inactive)
8,NNc1cccc(/C=C/c2ccccc2)cc1=O,62.6% (inactive)
9,O=C(Nc1ccncc1)C(=O)c1cn(S(=O)(=O)c2ccc(Br)cc2)c2ccccc12,14.5% (inactive)
10,O=C(/C=C/c1cc(-c2ccc3c(c2)OCO3)n[nH]1)c1ccc2c(c1)OCO2,98% (inactive)
11,CCCOC(=O)n1cccc1,109% (inactive)
12,CCN(CC)c1ccc(CNc2ccnc3ccccc23)cc1,8.05% (active)
13,COc1cccc(-c2cc3c(O)cc(C#N)cc3[nH]2)c1,82.1% (inactive)
14,C=C(C)[C@@H]1CC[C@]2(C(=O)N3CCNCC3)CC[C@]3(C)[C@H](CC[C@@H]4[C@@]5(C)C/C(=C/c6ccncc6)C(=O)C(C)(C)[C@@H]5CC[C@]43C)[C@@H]12,99.6% (inactive)
15,Fc1ccccc1-c1nc(-c2nc3cc(Cl)c(Cl)cc3[nH]2)c2ccccn12,79.4% (inactive)
16,O=[N+]([O-])c1cc(Cl)c2[nH]c3c(Cl)cc([N+](=O)[O-])cc3c2c1,-60.7% (active)
17,COc1cc(-c2nn(C(=O)NS(=O)(=O)c3ccccc3)cc2-c2ccncc2)ccc1Cl,95.6% (inactive)
18,COc1cc(NCCCCCN)c2ncccc2c1,111% (inactive)
19,NC(=N\N=C/c1ccc(O)cc1)/C(N)=N\N=C/c1ccc(O)cc1,28.7% (inactive)

row,SMILES,growth
1,Cn1c(=O)c2[nH]c(C3CC=CCC3)nc2n(C)c1=O (stereo not given),111% (inactive)
2,O=C(/C=C/c1ccccc1)c1cccc(O)c1,107% (inactive)
3,C=C[C@@H]1C[C@H](O)Cc2cc(F)ccc2N1,93.3% (inactive)
4,O=C(O)Cc1cccc(=O)c(O)c1C(=O)O,108% (inactive)
5,O=C(O)COc1ccc(-c2cssc2=S)cc1,100% (inactive)
6,c1ccc(-c2nnc(-c3ccccn3)s2)nc1,97.2% (inactive)
7,CC(C)CC1NC(C)(C)CO1 (stereo not given),104% (inactive)
8,CC(C)(C)N1CCC1C(N)=O (stereo not given),107% (inactive)
9,COc1ccc(-c2cnnn2-c2nonc2-n2cccc2)cc1OC,55.6% (inactive)
10,O=C(O)C1CCCCN1c1nc(Cl)nc(Cl)n1 (stereo not given),97.3% (inactive)
11,CCCCN(CCCC)C(=N)c1ccnc2ccccc12,119% (inactive)
12,O=S(=O)(NCCNc1nccc(-c2c(-c3cccc(O)c3)nc3sccn23)n1)c1ccc(F)cc1,39.8% (inactive)
13,COc1cc(-c2nn(-c3cccc(NC(=O)c4cccc(C(F)(F)F)c4)c3)cc2-c2ccncc2)ccc1Cl,-33% (active)
14,Cc1ccc(Cc2c(C=O)nc(N)[nH]c2=O)c2ccccc12,107% (inactive)
15,Cn1cnc2c(N3CCN(C(=O)OCc4ccc5c(Cl)cc(Cl)c(O)c5n4)CC3)nc(Cl)nc21,41.6% (inactive)
16,COc1ccc(-c2c(N)n[nH]c2-c2cc(OC)c3c(c2)OCCO3)cc1,69.8% (inactive)
17,CCOC(=O)c1ccc2c(c1)c1c(C)c3cccnc3c(C)c1n2C,69.9% (inactive)
18,Cc1nc2ncccc2nc1Nc1ccc(S(=O)(=O)Nc2ccccn2)cc1,99% (inactive)
19,COc1ccc(C2=C(c3cc(OC)c(OC)c(OC)c3)C(=O)CC2)cc1,-33.6% (active)

# System: UACC-62 melanoma
# Test: as above
# Details: 10 µM unless noted
row,SMILES,growth
1,COc1cc(-c2nn(-c3cccc(NC(=O)Nc4cc(C(F)(F)F)cc(C(F)(F)F)c4)c3)cc2-c2ccncc2)ccc1Cl,-55.9% (active)
2,CCOC(=O)NNC(=S)Nc1ccccc1,95.5% (inactive)
3,N#Cc1c(-c2ccccc2)nc(SCC(=O)N2CCN(c3ccccc3)CC2)[nH]c1=O,106% (inactive)
4,C=C1c2nc3ccccc3n2C=C(c2ccc(Cl)cc2)N1Cc1ccccc1,71% (inactive)
5,Cc1cc(C(C)(C)C)ccc1S,98.6% (inactive)
6,CCOC(=O)C1=C(C)NC(C)=C(C(=O)OCC)C1(C)C,98.7% (inactive)
7,COc1ccc(CNCCCN2C(=O)c3ccc4c5c(ccc(c35)C2=O)C(=O)N(CCCNCCCCNCCCN)C4=O)c(OC)c1OC,1.36% (active)
8,NNc1cccc(/C=C/c2ccccc2)cc1=O,54.5% (inactive)
9,O=C(Nc1ccncc1)C(=O)c1cn(S(=O)(=O)c2ccc(Br)cc2)c2ccccc12,38.3% (inactive)
10,O=C(/C=C/c1cc(-c2ccc3c(c2)OCO3)n[nH]1)c1ccc2c(c1)OCO2,97.4% (inactive)
11,CCCOC(=O)n1cccc1,91.5% (inactive)
12,CCN(CC)c1ccc(CNc2ccnc3ccccc23)cc1,76.4% (inactive)
13,COc1cccc(-c2cc3c(O)cc(C#N)cc3[nH]2)c1,70.9% (inactive)
14,Fc1ccccc1-c1nc(-c2nc3cc(Cl)c(Cl)cc3[nH]2)c2ccccn12,83.1% (inactive)
15,O=[N+]([O-])c1cc(Cl)c2[nH]c3c(Cl)cc([N+](=O)[O-])cc3c2c1,9.86% (active)
16,COc1cc(-c2nn(C(=O)NS(=O)(=O)c3ccccc3)cc2-c2ccncc2)ccc1Cl,66.7% (inactive)

row,SMILES,growth
1,NC(=N\N=C/c1ccc(O)cc1)/C(N)=N\N=C/c1ccc(O)cc1,30.3% (inactive)
2,Cn1c(=O)c2[nH]c(C3CC=CCC3)nc2n(C)c1=O (stereo not given),96% (inactive)
3,C=C[C@@H]1C[C@H](O)Cc2cc(F)ccc2N1,99.1% (inactive)
4,O=C(O)Cc1cccc(=O)c(O)c1C(=O)O,100% (inactive)
5,O=C(O)COc1ccc(-c2cssc2=S)cc1,107% (inactive)
6,c1ccc(-c2nnc(-c3ccccn3)s2)nc1,95.7% (inactive)
7,CC(C)CC1NC(C)(C)CO1 (stereo not given),106% (inactive)
8,CC(C)(C)N1CCC1C(N)=O (stereo not given),91.5% (inactive)
9,COc1ccc(-c2cnnn2-c2nonc2-n2cccc2)cc1OC,54.1% (inactive)
10,O=C(O)C1CCCCN1c1nc(Cl)nc(Cl)n1 (stereo not given),99.8% (inactive)
11,O=S(=O)(NCCNc1nccc(-c2c(-c3cccc(O)c3)nc3sccn23)n1)c1ccc(F)cc1,16.7% (inactive)
12,Cc1ccc(Cc2c(C=O)nc(N)[nH]c2=O)c2ccccc12,110% (inactive)
13,Cn1cnc2c(N3CCN(C(=O)OCc4ccc5c(Cl)cc(Cl)c(O)c5n4)CC3)nc(Cl)nc21,53.7% (inactive)
14,COc1ccc(-c2c(N)n[nH]c2-c2cc(OC)c3c(c2)OCCO3)cc1,71% (inactive)
15,Cc1nc2ncccc2nc1Nc1ccc(S(=O)(=O)Nc2ccccn2)cc1,89.4% (inactive)
16,COc1ccc(C2=C(c3cc(OC)c(OC)c(OC)c3)C(=O)CC2)cc1,32.7% (inactive)
